According to PubChem BioAssay (Tox21):
Results filed as inconclusive are left out. Values without a mark were called inactive. The source made the active and inactive calls. Calls come from the whole dose curve; as a rule, active = well fitted activation curve with a large enough effect in the signal ratio in the repeat runs (not every such curve was filed as active); inconclusive = weak or mixed curves, or effect the other way; inactive = no such curve, though single readings can be large or run the other way; the % refers to the signal ratio.

molecular target: Glucocorticoid receptor (Homo sapiens) (UniProt P04150); assay: qHTS assay to identify small molecule agonists of the glucocorticoid receptor (GR) signaling pathway (AID 720691); details: GR-bla HeLa, beta-lactamase reporter ratio, 18 h; series mostly up to 62.4 µM; activation: at the top concentration
Description: U.S. Tox21 Program National Center for Advancing Translational Sciences [NCATS] NIH Chemical Genomics Center [NCGC] U.S. Environmental Protection Agency [EPA] National Institutes of Environmental Health Sciences [NIEHS] National Toxicology Program [NTP] U.S. Food and Drug Administration [FDA] Tox21 Assay Overview: The Glucocorticoid receptor (GR) is one of the members of the nuclear receptor family of ligand-dependent transcription factors. GR plays a critical role in carbohydrate, protein and lipid metabolisms and programmed cell death. CellSensor GR-bla HeLa cell line (Invitrogen) contains a beta-lactamase reporter gene under the control of the glucocorticoid response element stably integrated into HeLa cells, a cervical cancer cell line that expresses glucocorticoid receptor. The activation of the reporter gene under culture conditions can be detected by fluorescence intensity. This cell line has been used to screen the Tox21 10K compound library and to identify the compounds that activate the GR signaling.
Tox21 Assay Protocol Summary: The GR-bla HeLa cells were dispensed at 1500 cells/6 ul/well in 1536-well black wall/clear bottom plates using a Multidrop Combi (ThermoFisher Scientific, Waltham, MA) dispenser. After the assay plates were incubated at a 37 C/5% CO2 incubator for 4 hours, 23 nL of compounds dissolved in DMSO, positive controls or DMSO only was transferred to the assay plate by a pintool station (Kalypsys, San Diego, CA). The plates were incubated at 37 C for 18 hours. After 1 uL of LiveBLAzerTM B/G FRET substrate was added using a Flying Reagent Dispenser (Aurora Discovery, San Diego, CA), the plates were incubated at room temperature for 2 hours, and fluorescence intensity was measured by an Envision plate reader (PerkinElmer, Shelton, CT).
% is set by controls: 0 for no effect and ±100 for the full control effect.

Glucocorticoid receptor (Homo sapiens), sequence (P04150 whole entry, looked up): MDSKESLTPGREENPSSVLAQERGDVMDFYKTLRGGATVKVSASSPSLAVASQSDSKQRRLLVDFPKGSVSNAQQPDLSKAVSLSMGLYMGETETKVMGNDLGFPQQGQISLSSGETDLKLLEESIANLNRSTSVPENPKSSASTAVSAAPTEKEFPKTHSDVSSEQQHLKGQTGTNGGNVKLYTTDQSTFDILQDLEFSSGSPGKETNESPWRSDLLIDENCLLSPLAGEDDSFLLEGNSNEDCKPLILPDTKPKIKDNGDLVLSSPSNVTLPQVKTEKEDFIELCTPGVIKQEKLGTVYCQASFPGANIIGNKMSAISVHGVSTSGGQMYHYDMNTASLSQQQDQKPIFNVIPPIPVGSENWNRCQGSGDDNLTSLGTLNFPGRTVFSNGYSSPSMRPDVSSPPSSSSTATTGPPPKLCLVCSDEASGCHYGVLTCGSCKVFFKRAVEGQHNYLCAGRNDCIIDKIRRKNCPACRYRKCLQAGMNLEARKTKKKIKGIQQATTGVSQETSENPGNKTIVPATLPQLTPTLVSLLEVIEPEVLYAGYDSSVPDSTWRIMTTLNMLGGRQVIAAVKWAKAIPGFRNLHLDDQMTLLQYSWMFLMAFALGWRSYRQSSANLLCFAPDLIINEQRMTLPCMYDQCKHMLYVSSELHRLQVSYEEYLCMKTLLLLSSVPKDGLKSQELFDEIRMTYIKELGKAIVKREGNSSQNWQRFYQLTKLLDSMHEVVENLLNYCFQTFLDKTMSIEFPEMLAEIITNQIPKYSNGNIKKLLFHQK

| SMILES | activation | Potency |
| --- | --- | --- |
| NCCNCCO | -0.297% [at 79.2 µM] | – |
| CN1CCCC(n2nc(Cc3ccc(Cl)cc3)c3ccccc3c2=O)CC1 (stereo not given) | -3.59% | – |
| CC/C=C1/OC(=O)c2ccccc21 | -0.117% | – |
| C=Cc1ccc(S(=O)(=O)O)cc1 | – | inactive |
| CCOC(=O)c1ccc(OCCN2C[C@H](O)[C@@H](O)[C@H](O)[C@H]2CO)cc1 | -3.14% | – |
| O=C1c2ccccc2C(=O)C1c1nc2ccccc2c(Br)c1O | -6.06% | – |
| O=Cc1c2ccccc2c(Cl)c2ccccc12 | 1.66% | – |
| CC1(C)[C@@H](OC(=O)CCC(=O)O)CC[C@]2(C)[C@H]3C(=O)C=C4[C@@H]5C[C@@](C)(C(=O)O)CC[C@]5(C)CC[C@@]4(C)[C@]3(C)CC[C@@H]12 | -2.62% [at 29.2 µM] | – |
| CC(CN(C)C)C(C)(O)Cc1ccc(Cl)cc1 (stereo not given) | -3.05% | – |
| O=[N+]([O-])c1ccc(Nc2ccc(Nc3ccccc3)c(S(=O)(=O)O)c2)c([N+](=O)[O-])c1 | -0.908% | – |
| O=C1NC(=O)c2cc([N+](=O)[O-])ccc21 | 2.45% [at 79.2 µM] | – |
| Cc1cc2c(OCC(CNC(C)(C)C)OC(=O)c3ccccc3)cccc2[nH]1 (stereo not given) | -0.993% | – |
| CCc1ccccc1 | -0.22% [at 79.2 µM] | – |
| CCCC(C(=O)OCCN(CC)CC)(c1ccccc1)c1ccccc1 | -1.24% | – |
| CCCCCCNC(=O)n1cc(F)c(=O)[nH]c1=O | -0.624% | – |
| O=C(CCCN1CC=C(n2c(=O)[nH]c3ccccc32)CC1)c1ccc(F)cc1 | 4.03% | – |
| CCC1CO1 (stereo not given) | 2.02% | – |
| C/C=C/C=C/C=O | -2.5% | – |
| O[C@@H]1CO[C@H]2[C@@H]1OC[C@@H]2O | 0.473% | – |
| Cc1ccccc1N=C(N)Nc1ccccc1C | -0.868% | – |

| SMILES | activation | Potency |
| --- | --- | --- |
| N#CCCN(CCO)CCO | 1.74% | – |
| CC(C)(C)C(=O)C(=O)O | -0.632% | – |
| CCCCCC[C@@H](O)C/C=C\CCCCCCCC(=O)OCC(O)CO (stereo not given in full) | 3.31% | – |
| O=C1CCCCCCCCCCOCCCCO1 | -0.227% | – |
| CCOc1cccc(-n2cc(C(=O)N3CCN(c4cc(C(=O)O)c5ccccc5c4)CC3)nc2-c2ccc(C)cc2)c1 | 11.3% | – |
| CCC(=O)C1CC(C(C)C)CC=C1C (stereo not given) | 0.298% | – |
| COc1cc(N)c(Cl)cc1C(=O)NC1CCN(CCCOc2ccc(F)cc2)CC1OC (stereo not given) | -0.93% [at 29.2 µM] | – |
| COc1ccccc1Oc1c(NS(=O)(=O)c2ccc(C(C)(C)C)cc2)nc(-c2ncccn2)nc1OCCO | -3.27% | – |
| CN1C[C@H](C(=O)N[C@]2(C)O[C@@]3(O)[C@@H]4CCCN4C(=O)[C@H](Cc4ccccc4)N3C2=O)C[C@@H]2c3cccc4[nH]cc(c34)C[C@H]21 | -9.61% | – |
| CCCCCCCCCI | -1.68% [at 79.2 µM] | – |
| Oc1cccc(O)c1O | – | inactive |
| O=C(O)C[C@H](NC(=O)OCc1ccccc1)C(=O)O | 0.0648% | – |
| CC[C@]1(O)C[C@H]2CN(CCc3c([nH]c4ccccc34)[C@@](C(=O)OC)(c3cc4c(cc3OC)N(C=O)[C@H]3[C@@](O)(C(=O)OC)[C@H](OC(C)=O)[C@]5(CC)C=CCN6CC[C@]43[C@@H]65)C2)C1 | 0.172% | – |
| C1COC1 | 0.534% | – |
| NNC(=O)CP(=O)(c1ccccc1)c1ccccc1 | -1.35% | – |
| Cc1cccc(O)c1N | -4.89% [at 79.2 µM] | – |
| CCCCCC[C@@H](O)C/C=C\CCCCCCCC(=O)O | – | inactive |
| CC(C)C(O)(c1ccc(OC(F)(F)F)cc1)c1cncnc1 (stereo not given) | -8.88% | – |
| CC1CC(OC(=O)C(O)c2ccccc2)CC(C)(C)N1C (stereo not given) | – | inactive |
| Brc1cc2ccccc2c2ccccc12 | -1.64% [at 79.2 µM] | – |
